Source: PubChem (several laboratories)
M18AAP inhibitor – PfM18AAP inhibitors, malaria aminopeptidase, primary screen, biochemical, QFRET, recombinant enzyme. M18 aspartyl aminopeptidase (Plasmodium falciparum 3D7). H-Glu-NHMec fluorogenic cleavage. inhibition, % at 7.35 µM. 1.2% of 290,000 active;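 active = inhibition above the campaign mean inhibition over all tested compounds plus 3 SD, cut at about 28% in these data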
ALR H2O2 inh – inhibitors of human ALR sulfhydryl oxidase, primary screen, biochemical, H2O2 detection, HRP-luminol luminescence, single point. inhibition, % (concentration not given with the values). 3.8% of 290,000 active. purified ALR, DTT oxidation;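 active = mean replicate inhibition above about 79%, with every replicate also reaching it, limit read from the data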
A3G deaminase – APOBEC3G DNA deaminase inhibitors, primary screen, biochemical, fluorescence, single-stranded DNA substrate, uHTS; DNA dC->dU-editing enzyme APOBEC-3G (Homo sapiens), Q9HC16; recombinant A3G, ssDNA deamination FAM/TAMRA fluorescence; inhibition, % at 20 µM; 0.28% of 330,000 active; AID 493012, 2011;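 active = inhibition of at least 40% at 20 µM, with no more than 30% in the related APOBEC3A deaminase screen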
Target sequence (Q9HC16 whole entry, looked up): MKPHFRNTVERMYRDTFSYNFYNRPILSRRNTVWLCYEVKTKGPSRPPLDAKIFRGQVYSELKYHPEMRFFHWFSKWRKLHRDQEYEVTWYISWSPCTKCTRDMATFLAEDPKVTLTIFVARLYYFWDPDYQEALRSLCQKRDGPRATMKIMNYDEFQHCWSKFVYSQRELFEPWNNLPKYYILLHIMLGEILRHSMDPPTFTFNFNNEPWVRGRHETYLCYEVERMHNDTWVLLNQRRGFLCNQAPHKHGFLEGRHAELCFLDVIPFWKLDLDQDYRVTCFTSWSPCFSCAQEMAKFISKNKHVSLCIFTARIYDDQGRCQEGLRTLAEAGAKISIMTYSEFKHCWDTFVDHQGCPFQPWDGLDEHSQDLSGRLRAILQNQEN
CendR NRP1 mod – modulators of CendR peptide binding to NRP-1, primary screen, biochemical, fluorescence polarization, uHTS. Neuropilin-1 (Homo sapiens), O14786. FAM-RPARPAR peptide binding to NRP-1. inhibition, % at 25 µM. 0.85% of 360,000 active. AID 602438, 2012;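 active = inhibition or corrected inhibition above about 18%, plus a signal ratio from 0.5 to 1.5, limit read from the data, passing the limit was not always enough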
Yeast superoxide – reduction of superoxide in aged yeast, primary screen, HTS | S. cerevisiae aged cells, superoxide DHE fluorescence; hits give low values | superoxide response (% of plate mean), % at 10 µM | AID 2690, 2010 | 0.18% of 330,000 active;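 active = superoxide response under a set limit, about three screen SD below normal, cut at about 65% in these data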;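 note: yeast aged for seven days with compound at 30 °C before DHE staining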
A3A deaminase – APOBEC3A ssDNA deaminase inhibitors, primary screen, selectivity assay for APOBEC3G inhibitor project, biochemical, FAM/TAMRA oligo cleavage fluorescence; 0.41% of 330,000 active; DNA dC->dU-editing enzyme APOBEC-3A (Homo sapiens), P31941; inhibition, % at 20 µM; recombinant A3A, FAM/TAMRA ssDNA deamination fluorescence; AID 493011, 2011;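 active = at least 40% inhibition at 20 µM here, with at most 30% in a related deaminase screen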
Target sequence (P31941 whole entry, looked up): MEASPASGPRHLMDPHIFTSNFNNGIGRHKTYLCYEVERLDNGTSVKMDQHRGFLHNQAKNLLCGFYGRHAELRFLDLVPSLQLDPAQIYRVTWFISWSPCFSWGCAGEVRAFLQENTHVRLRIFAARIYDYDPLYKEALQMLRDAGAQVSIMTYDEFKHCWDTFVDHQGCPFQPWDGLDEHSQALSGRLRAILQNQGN
Large screens that a line does not name were inactive. An excerpt weighted towards active compounds, which were near 5.2% of everything screened.

CCCCn1c(N)c(N(CCOC)C(=O)c2cnccn2)c(=O)[nH]c1=O	none (no result: M18AAP inhibitor)
Cc1cc(C)nc(SCc2csc(-c3ccccc3)n2)n1	ALR H2O2 inh 98.8
N#Cc1ccc(COC(=O)CSc2nnc(N)s2)cc1	ALR H2O2 inh 97.1
CC1(C)CC(CCNC(=O)CCl)(c2ccccc2)CCO1 (stereo not drawn)	CendR NRP1 mod 26.2 (no result: ALR H2O2 inh)
COc1cc(-c2nnc(SCC(=O)c3ccccc3)o2)cc(OC)c1OC	none
O=C1NC(=S)N/C1=C/c1cccc2ccccc12	none
Cc1sc2ncnc(N/N=C/c3cccc(O)c3)c2c1C	none
O=C(Nc1nc2ccc([N+](=O)[O-])cc2s1)c1ccco1	none (no result: CendR NRP1 mod)
CNC(=S)NNC(=O)COc1ccc(C)c(C)c1	ALR H2O2 inh 89.7
NC(=O)c1nsc(C(=O)N(c2ccccc2)C(C(=O)NC2CCCC2)c2ccc3ncccc3c2)c1N (stereo not drawn)	none (no result: ALR H2O2 inh)
Cc1ccc(C(=O)N2CCN=C2SCc2ccc([N+](=O)[O-])cc2)cc1C	ALR H2O2 inh 99
Cn1c(-c2ccc(F)cc2)cnc1NCc1cccc(F)c1	none (no result: ALR H2O2 inh)
CC1(C(=O)O)Sc2[nH]c(=O)sc2C2c3ccccc3OC(=O)C21 (stereo not drawn)	M18AAP inhibitor 30
O=C(N/N=C1\CC(c2ccccc2)Oc2ccccc21)c1ccc(O)cc1 (stereo not drawn)	none
Cc1c(C(=O)Oc2cccc3cccnc23)cccc1[N+](=O)[O-]	none (no result: ALR H2O2 inh)
COc1ccc(C(=O)/C=C/c2cccc(OCc3ccccc3)c2)cc1CSCC(=O)O	none
N/C(=N\NS(=O)(=O)c1cc(C(F)(F)F)cc(C(F)(F)F)c1)c1ccccn1	ALR H2O2 inh 85
Cc1c(C)n(CC(O)CNc2ccccc2)c2ccccc12 (stereo not drawn)	ALR H2O2 inh 98.1
N#C/C(=N\Nc1ccc([N+](=O)[O-])cc1)C(=N)N1CCOCC1	none
COc1ccccc1-c1ccc(=O)n(CC(=O)NCc2cccs2)n1	none
CCCC(=O)Nc1ccc2nc(SCC(=O)Nc3nccs3)sc2c1	ALR H2O2 inh 99
O=C(CSc1nnc(-c2cccs2)o1)OCc1ccccc1	none (no result: M18AAP inhibitor)
COc1ccc(C(=O)/C=C/c2ccc(OCc3ccccc3)cc2)cc1CSCC(=O)O	ALR H2O2 inh 99
COc1ccc(N2CCN(C(=O)CCNS(=O)(=O)c3ccc(C)cc3)CC2)cc1	ALR H2O2 inh 99
N#Cc1c(N)sc(=S)c2c1CCN(Cc1ccccc1)C2	A3G deaminase 53 (no result: M18AAP inhibitor, ALR H2O2 inh, CendR NRP1 mod)
CCCCn1nnnc1NCc1cccc(OC)c1OC	CendR NRP1 mod 23
Cc1c(C(=O)O)oc2ccc(S(=O)(=O)NCc3ccc(F)cc3)cc12	none
Cc1cccc(C(=O)Nc2c3c(nn2C(C)(C)C)CS(=O)(=O)C3)c1	none
Cc1ccc(-n2c(=O)c3c4c(sc3n3c(=S)[nH]nc23)CCC4)cc1	none
CCc1ccc(NC(=O)CSc2nnc(C)c(=O)n2N)cc1	ALR H2O2 inh 99
Cc1ccc(NS(=O)(=O)c2ccc(-c3cnc(C4CC4)o3)cc2)c(C)c1	none
O=C(CCCNC(=O)/C(=C\c1ccc(F)cc1)NC(=O)c1ccccc1)OCc1ccccc1	CendR NRP1 mod 31
O=c1oc2ccccc2cc1-c1ccc(O)cc1	ALR H2O2 inh 95
C=CCN1C(=O)/C(=C\c2ccc(C)cc2)N=C1SCC(=O)NCCC	ALR H2O2 inh 98.4
Cc1ccc(-n2c(Cc3ccccc3)n[nH]c2=S)cc1	ALR H2O2 inh 92
CCOP(=O)(OCC)C(Nc1ccc(OC)cc1)c1ccco1 (stereo not drawn)	ALR H2O2 inh 95
Cn1nc(-c2ccccn2)nc2c(=O)n(C)c(=O)nc1-2	CendR NRP1 mod 28
COC(Cn1c(-c2cccc(S(=O)(=O)N(C)C)c2)n[nH]c1=S)OC	M18AAP inhibitor 31
COc1ccc(NCCC(O)c2ccc(Cl)cc2)cc1 (stereo not drawn)	ALR H2O2 inh 99
O=C(NC(NC(=S)Nc1ccccc1C(=O)O)C(Cl)(Cl)Cl)c1ccccc1 (stereo not drawn)	none
O=C(NNS(=O)(=O)c1ccc(F)cc1)c1cc2ccccc2cc1O	ALR H2O2 inh 98
COc1ccc(O)c(CN2CCC(n3nccc3NC(=O)c3ccccc3Cl)CC2)c1	none
Cc1ccc(N2C(=O)CN(Cc3cccs3)C2=S)cc1C	ALR H2O2 inh 96
CN(C/C=C/c1ccccc1[N+](=O)[O-])Cc1ccccc1	none
CCOc1ccc(Br)cc1S(=O)(=O)Nc1cccc(S(=O)(=O)NC2=NCCC2)c1	none
COC(=O)c1cc2c(n(Cc3ccccc3)c1=O)CCCC2=O	none (no result: M18AAP inhibitor, ALR H2O2 inh, A3G deaminase, Yeast superoxide, A3A deaminase)
CCOc1ccccc1N=c1oc2cc(O)ccc2cc1C(=O)NCC1CCCO1 (stereo not drawn)	ALR H2O2 inh 98.3
CCn1nc(CC(C)C)cc1C(=O)N1CCCC(Nc2ccc(OC)cc2)C1 (stereo not drawn)	ALR H2O2 inh 98
c1ccc(CSc2nnc(-c3ccncc3)o2)cc1	CendR NRP1 mod 26.2
CCN(CC(=O)Nc1ccc(OC)cc1)C(=O)c1cc2c(s1)CCCCC2	none (no result: M18AAP inhibitor)
COc1ccc(CN2C3CCCC2CC(NC(=O)Nc2cccc(C)c2)C3)cc1 (stereo not drawn)	none (no result: ALR H2O2 inh)
C[C@@H]1CN([C@H](C)CO)C(=O)c2c(c3ccccc3n2C)-c2ccccc2CO[C@@H]1CN(C)Cc1ccc(O)cc1	none (no result: M18AAP inhibitor, ALR H2O2 inh, A3G deaminase, Yeast superoxide, A3A deaminase)
CC(=O)Nc1nc2c(F)cccc2s1	none
CC(C)OC(=O)CCC/C=C\C[C@@H]1[C@@H](CC[C@@H](O)CCc2ccccc2)[C@H](O)C[C@@H]1O	none (no result: ALR H2O2 inh, A3G deaminase, CendR NRP1 mod, Yeast superoxide, A3A deaminase)
CCN(Cc1ccncc1)C(=O)c1cc(Br)cc(Br)c1O	ALR H2O2 inh 94
